According to PubChem BioAssay AID1159580 (chemical genetic matrix, 2015):
Where “and” joins values, the source holds several entries; their conditions need not be identical. Equal values may be shown once. The campaign covered roughly 5,500 compounds. About 2,000 (36%) were called active. Roughly 18% stayed inconclusive and do not appear here. Rule as the data show it: active = normalized growth mostly below about 0.91 (no sharp cut-off); inconclusive = no clear call, values can overlap the other calls; inactive = mostly above about 0.92. The list shows a part of the results.

Experiment: chemical genetic growth profiling, strain panel (AID 1159580);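 also: tested at 20 µM; growth read once vehicle control cultures reached saturation at 30 °C; 1 = growth at the plate median or of vehicle wells; lower values mean less growth of the strain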
Conditions: growth OD

Measured: normalized growth

O=C1NCC2(CCN(CCc3ccccc3)CC2)O1
inactive: S. cerevisiae deletion strains, locus YKL009W, strain mrt4, stronger effect = lower value 0.986 | S. cerevisiae deletion strains, locus YKL068W, stronger effect = lower value 0.995 | S. cerevisiae deletion strains, locus YKL085W, strain MDH1 (second series), stronger effect = lower value 0.995 | S. cerevisiae deletion strains, locus YKL085W, strain MDH1, stronger effect = lower value 0.995 | S. cerevisiae deletion strains, locus YKL160W, strain elf1, stronger effect = lower value 0.97 | S. cerevisiae deletion strains, locus YKL190W, strain CNB1, stronger effect = lower value 1 | S. cerevisiae deletion strains, locus YKR001C, strain vps1, stronger effect = lower value 0.999 | S. cerevisiae deletion strains, locus YKR026C, strain gcn3, stronger effect = lower value 0.939 | S. cerevisiae deletion strains, locus YKR091W, strain srl3, stronger effect = lower value 1.01 | S. cerevisiae deletion strains, locus YLL001W, strain dnm1, stronger effect = lower value 0.945 | S. cerevisiae deletion strains, locus YLL026W, stronger effect = lower value 1 | S. cerevisiae deletion strains, locus YLL041C, strain sdh2, stronger effect = lower value 0.999 | S. cerevisiae deletion strains, locus YLR027C, strain aat2, stronger effect = lower value 0.995 | S. cerevisiae deletion strains, locus YLR039C, strain RIC1, stronger effect = lower value 1 | S. cerevisiae deletion strains, locus YLR058C, strain SHM2, stronger effect = lower value 1.01 | S. cerevisiae deletion strains, locus YLR102C, strain apc9, stronger effect = lower value 0.999 | S. cerevisiae deletion strains, locus YLR113W, strain HOG1, stronger effect = lower value 0.964 | S. cerevisiae deletion strains, locus YLR221C, strain rsa3, stronger effect = lower value 1 | S. cerevisiae deletion strains, locus YLR258W, strain gsy2, stronger effect = lower value 1 | S. cerevisiae deletion strains, locus YLR262C, strain YPT6 (second series), stronger effect = lower value 0.981 | S. cerevisiae deletion strains, locus YLR262C, strain YPT6, stronger effect = lower value 0.968 | S. cerevisiae deletion strains, locus YLR268W, strain sec22, stronger effect = lower value 1.04 | S. cerevisiae deletion strains, locus YLR320W, strain mms22, stronger effect = lower value 1.02 | S. cerevisiae deletion strains, locus YLR330W, strain CHS5, stronger effect = lower value 1.01 | S. cerevisiae deletion strains, locus YLR342W, strain FKS1 (second series), stronger effect = lower value 1.01 | S. cerevisiae deletion strains, locus YLR342W, strain FKS1, stronger effect = lower value 0.994 | S. cerevisiae deletion strains, locus YLR357W, strain rsc2, stronger effect = lower value 0.981 | S. cerevisiae deletion strains, locus YLR370C, strain arc18, stronger effect = lower value 0.989 | S. cerevisiae deletion strains, locus YLR371W, strain rom2, stronger effect = lower value 1.01 | S. cerevisiae deletion strains, locus YLR384C, strain iki3, stronger effect = lower value 0.988 | S. cerevisiae deletion strains, locus YLR418C, strain cdc73, stronger effect = lower value 0.981 | S. cerevisiae deletion strains, locus YML016C, strain PPZ1, stronger effect = lower value 1 | S. cerevisiae deletion strains, locus YML032C, strain rad52, stronger effect = lower value 1.02 | S. cerevisiae deletion strains, locus YML120C, strain ndi1, stronger effect = lower value 0.984 | S. cerevisiae deletion strains, locus YML124C, strain tub3, stronger effect = lower value 0.996 | S. cerevisiae deletion strains, locus YMR058W, strain fet3, stronger effect = lower value 0.979 | S. cerevisiae deletion strains, locus YMR078C, strain ctf18, stronger effect = lower value 1 | S. cerevisiae deletion strains, locus YMR125W, strain sto1, stronger effect = lower value 0.97 | S. cerevisiae deletion strains, locus YMR129W, stronger effect = lower value 0.98 | S. cerevisiae deletion strains, locus YMR205C, strain PFK2, stronger effect = lower value 1.01 | S. cerevisiae deletion strains, locus YMR223W, strain ubp8, stronger effect = lower value 0.978 | S. cerevisiae deletion strains, locus YMR231W, strain pep5, stronger effect = lower value 0.994 | S. cerevisiae deletion strains, locus YMR263W, strain SAP30, stronger effect = lower value 1.02 and 1 | S. cerevisiae deletion strains, locus YMR307W, strain GAS1, stronger effect = lower value 0.884 | S. cerevisiae deletion strains, locus YNL067W, strain RPL9B, stronger effect = lower value 1.02 | S. cerevisiae deletion strains, locus YNL071W, strain lat1, stronger effect = lower value 1.01 | S. cerevisiae deletion strains, locus YNL128W, strain TEP1, stronger effect = lower value 1.02 | S. cerevisiae deletion strains, locus YNL153C, strain GIM3, stronger effect = lower value 1.02 and 1.04 | S. cerevisiae deletion strains, locus YNL175C, strain NOP13, stronger effect = lower value 1.01 | S. cerevisiae deletion strains, locus YNL183C, strain NPR1, stronger effect = lower value 0.904 | S. cerevisiae deletion strains, locus YNL197C, strain WHI3, stronger effect = lower value 0.992 | S. cerevisiae deletion strains, locus YNL209W, strain ssb2, stronger effect = lower value 0.998 | S. cerevisiae deletion strains, locus YNL224C, strain SQS1, stronger effect = lower value 0.995 | S. cerevisiae deletion strains, locus YNL233W, strain BNI4, stronger effect = lower value 1.02 | S. cerevisiae deletion strains, locus YNL248C, strain rpa49, stronger effect = lower value 1.01 | S. cerevisiae deletion strains, locus YNL250W, strain rad50, stronger effect = lower value 1 | S. cerevisiae deletion strains, locus YNL271C, strain bni1, stronger effect = lower value 1.01 | S. cerevisiae deletion strains, locus YNL298W, strain CLA4, stronger effect = lower value 0.989 | S. cerevisiae deletion strains, locus YNL307C, strain MCK1, stronger effect = lower value 1.01 | S. cerevisiae deletion strains, locus YNL322C, strain KRE1 (second series), stronger effect = lower value 0.999 | S. cerevisiae deletion strains, locus YNL322C, strain KRE1, stronger effect = lower value 1 and 1.01 | S. cerevisiae deletion strains, locus YNR049C, strain mso1, stronger effect = lower value 0.987 | S. cerevisiae deletion strains, locus YNR052C, strain pop2, stronger effect = lower value 1 | S. cerevisiae deletion strains, locus YOL006C, strain TOP1, stronger effect = lower value 1.07 | S. cerevisiae deletion strains, locus YOL012C, strain htz1 0.911 | S. cerevisiae deletion strains, locus YOL147C, strain pex11, stronger effect = lower value 0.996 | S. cerevisiae deletion strains, locus YOR001W, strain rrp6, stronger effect = lower value 0.985 | S. cerevisiae deletion strains, locus YOR061W, strain CKA2, stronger effect = lower value 1.01 | S. cerevisiae deletion strains, locus YOR069W, strain VPS5, stronger effect = lower value 0.99 | S. cerevisiae deletion strains, locus YOR070C, strain gyp1, stronger effect = lower value 1 | S. cerevisiae deletion strains, locus YOR080W, strain dia2, stronger effect = lower value 0.988 | S. cerevisiae deletion strains, locus YOR083W, strain WHI5 (second series), stronger effect = lower value 1 | S. cerevisiae deletion strains, locus YOR083W, strain WHI5, stronger effect = lower value 0.988 | S. cerevisiae deletion strains, locus YOR106W, strain vam3, stronger effect = lower value 0.979 | S. cerevisiae deletion strains, locus YOR136W, strain idh2, stronger effect = lower value 0.988 | S. cerevisiae deletion strains, locus YOR144C, strain elg1, stronger effect = lower value 1 | S. cerevisiae deletion strains, locus YOR184W, strain ser1, stronger effect = lower value 0.993 | S. cerevisiae deletion strains, locus YOR231W, strain MKK1, stronger effect = lower value 0.979 | S. cerevisiae deletion strains, locus YOR265W, strain rbl2, stronger effect = lower value 0.999 | S. cerevisiae deletion strains, locus YOR270C, strain vph1, stronger effect = lower value 0.975 | S. cerevisiae deletion strains, locus YOR290C, strain snf2, stronger effect = lower value 1 | S. cerevisiae deletion strains, locus YOR316C, strain cot1, stronger effect = lower value 0.999 | S. cerevisiae deletion strains, locus YPL051W, strain arl3, stronger effect = lower value 0.995 | S. cerevisiae deletion strains, locus YPL055C, strain LGE1, stronger effect = lower value 0.993 and 1 | S. cerevisiae deletion strains, locus YPL078C, strain atp4, stronger effect = lower value 0.991 | S. cerevisiae deletion strains, locus YPL106C, strain sse1, stronger effect = lower value 1 | S. cerevisiae deletion strains, locus YPL240C, strain hsp82, stronger effect = lower value 0.986 | S. cerevisiae deletion strains, locus YPL241C, strain CIN2, stronger effect = lower value 1.01 | S. cerevisiae deletion strains, locus YPL256C, strain CLN2, stronger effect = lower value 0.986 | S. cerevisiae deletion strains, locus YPR119W, strain clb2, stronger effect = lower value 1 | S. cerevisiae deletion strains, locus YPR141C, strain kar3, stronger effect = lower value 0.997 | S. cerevisiae deletion strains, locus YPR163C, strain tif3, stronger effect = lower value 1.01 | S. cerevisiae deletion strains, locus YPR167C, strain met16, stronger effect = lower value 1 | S. cerevisiae deletion strains, strain wtn01, stronger effect = lower value 0.997 | S. cerevisiae strains, strain wild type, stronger effect = lower value 1.01
